From PubChem BioAssay AID431 (Sanford-Burnham Center for Chemical Genomics, 2006)
Out of some 63,000 compounds screened, about 1,100 (1.7%) were called active. The sample holds actives, similar compounds and a random draw of the others, so the mix is not that of the screen.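 How the source made its calls: active means compounds whose percent cytotoxicity in the single-dose primary screen, scaled between solvent and toxic-drug controls, exceeds 50; inactive means the rest.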 Results with a measured potency or affinity are listed apart.

Assay: cytotoxicity in KRAS-transformed pancreatic duct cells, primary screen, cell-based, fluorescence, HTS (AID 431);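 further: 0% = DMSO solvent wells and 100% = doxorubicin-treated wells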
Settings: HPDE-C7K KRASV12 cells, Alamar Blue viability, 48 h; at 10 µM; hits give high values

Row | SMILES | cytotoxicity
1 | CCCNC1=C(C)C(=O)CC1 | 15.5% (inactive)
2 | O=C(NCC1CCCO1)c1cc(-c2ccncc2)nc2ccc(S(=O)(=O)N3CCOCC3)cc12 (stereo not drawn) | -15.7% (inactive)
3 | COc1ccc(C2=NOC(Cn3c(Cc4ccc(Cl)cc4)nc4c3c(=O)n(C)c(=O)n4C)C2)cc1 (stereo not drawn) | 1.7% (inactive)
4 | O=C(NCc1nc2ncc(Br)cc2[nH]1)c1ccccc1 | -7.6% (inactive)
5 | COc1ccc(/C=N/n2c(N)nc3ccccc32)cc1OC | -9.4% (inactive)
6 | CCN(CC)S(=O)(=O)c1ccc(-c2nnc(SCC(=O)Nc3nc(C)cs3)o2)cc1 | 20.5% (inactive)
7 | O=C(Nc1nccs1)c1ccc(COc2ccc(F)cc2)o1 | 5% (inactive)
8 | Cc1ccc(S(=O)(=O)c2c(C)nn(C(C)(C)C)c2OC(=O)C2CCCC2)cc1 | -5.1% (inactive)
9 | Cc1ccc(Cl)cc1N1CCN(C(CC(C)C)c2nnnn2CC2CCCO2)CC1 (stereo not drawn) | 39.6% (inactive)
10 | COc1ccc(OC)c(C2C=C(c3ccc(C)c(C)c3)Nc3nnnn32)c1 (stereo not drawn) | 6% (inactive)
11 | Cc1noc(C)c1S(=O)(=O)Nc1ccc(C(=O)N2CCN(c3ccc(Cl)cc3)CC2)cc1 | -5.4% (inactive)
12 | c1ccc(-c2oc3ncnc(NCCCn4ccnc4)c3c2-c2ccccc2)cc1 | 17.3% (inactive)
13 | NC1=NC2(CCN(Cc3ccccc3)CC2)n2c(nc3ccccc32)N1 | 1% (inactive)
14 | Cc1nc2sc(C(c3cccc(F)c3)N3CCC(O)CC3)c(O)n2n1 (stereo not drawn) | -0.3% (inactive)
15 | COc1cc(C(=O)Nc2ccc(S(=O)(=O)N3CCCCC3C)cc2)cc(OC)c1OC (stereo not drawn) | 0.7% (inactive)
16 | CCCCS(=O)(=O)c1sc2nc3c(cc2c1N)CCCC3 | -4.6% (inactive)
17 | CCCn1c(NC(=O)c2cccc(S(=O)(=O)N3CCCC3)c2)nc2ccccc21 | 54% (active)
18 | COc1cc(C2N(c3ccccc3)CCN2c2ccccc2)ccc1OC(C)=O | -13.9% (inactive)
19 | COc1ccc(CCNc2nc(N3CCCCC3)nc(N3CCCCC3)n2)cc1OC | 45.3% (inactive)
20 | Cn1c(-c2ccc3c(c2)OCO3)cnc1N | 8.4% (inactive)
21 | CS(=O)(=O)N1CCC(NC(=O)Cc2ccccc2)CC1 | -2.1% (inactive)
22 | CCc1oc2ccccc2c1C(=O)CCN1CCCCC1 | 9.9% (inactive)
23 | Cc1ccc2nc(NC3=NCN(Cc4ccc5c(c4)OCO5)CN3)nc(C)c2c1 | 12.9% (inactive)
24 | CCC(C)NC(=O)c1c(N)n(/N=C/c2cccnc2)c2nc3ccccc3nc12 (stereo not drawn) | 51.8% (active)
25 | CC(C)(C)C1CCc2onc(C(=O)Nc3cnn(Cc4ccc(F)cc4)c3)c2C1 (stereo not drawn) | 81.6% (active)

Row | SMILES | cytotoxicity
26 | Cc1ccc2c(c1)[nH]c1c(=O)n(CCCN3CCOCC3)cnc12 | -20.9% (inactive)
27 | COc1ccc(CNC(=O)C2CC(c3ccc(F)cc3)=NO2)cc1 (stereo not drawn) | 1.6% (inactive)
28 | COc1ccc(C2CC(=O)C3=C(C2)NC(C)=C(C#N)C3c2ccc(N(C)C)cc2)cc1 (stereo not drawn) | -3.8% (inactive)
29 | CC1CCc2nc(NC(=O)CN3CCOCC3)sc2C1 (stereo not drawn) | -3.7% (inactive)
30 | C=CCn1cnc2c(c1=O)c1nc3ccccc3nc1n2/N=C/c1cccc(OC)c1OC | 59.6% (active)
31 | CC(C)(C)OC(=O)N[C@@H](Cc1ccccc1)c1nnc(S(=O)(=O)Cc2cccc(F)c2)o1 | -21.9% (inactive)
32 | CC(C)(C#N)Nn1cnnc1 | -13.8% (inactive)
33 | COc1cccc(C2=CC(c3ccc(OC)c(OC)c3OC)n3nnnc3N2)c1 (stereo not drawn) | -4.5% (inactive)
34 | Cc1ccc(S(=O)(=O)/C(C#N)=C/c2c(N3CCN(C)CC3)nc3ccccn3c2=O)cc1 | -0.5% (inactive)
35 | CCC(CC)C(=O)NCCc1cc2c(OC)ccc(OC)c2[nH]c1=O | 7.1% (inactive)
36 | COc1ccccc1N1CCN(Cc2ccc(OC)c(OC)c2OC)CC1 | -15.5% (inactive)
37 | COC(=O)c1ccc(-c2nc3ccccc3o2)cc1 | -20.7% (inactive)
38 | COc1ccc(-c2cc(C(F)(F)F)nc(NC3CCCC3)n2)cc1OC | 8.8% (inactive)
39 | COc1ccc(-n2c(SCC(=O)c3c(N)n(C)c(=O)n(C)c3=O)nc3ccccc32)cc1 | 7.4% (inactive)
40 | CCN(CC)c1ccc(NC(=O)c2ccc(NC(=O)C3CCCO3)cc2)c(C)c1 (stereo not drawn) | -1.3% (inactive)
41 | Cn1cc(C(=O)N2CCN(C(=O)c3ccco3)CC2)c2c3ccccc3n(C)c2c1=O | -0.8% (inactive)
42 | O=C(O)c1c(-c2ccccc2)c2oc3ccccc3c2[nH]c1=O | 81.6% (active)
43 | COc1cc(C2C3C(=O)N(c4ccc(F)cc4)C(=O)C3ON2c2ccccc2)ccc1O (stereo not drawn) | -1.5% (inactive)
44 | CCOC(=O)c1[nH]c(C)c(C(=O)OCC)c1C | -10% (inactive)
45 | CCOC(=O)CSC1=C(C#N)C(=O)NC(c2ccc(OC)c(OC)c2)S1 (stereo not drawn) | 70.5% (active)
46 | CCOC(=O)c1cnc(-n2nc(C)cc2C)nc1NC(C)c1ccccc1 (stereo not drawn) | -13% (inactive)
47 | CCN1CCN(c2c(Cl)cccc2NC(=O)c2ccc(Br)o2)CC1 | 10% (inactive)
48 | O=C(NCc1ccco1)C1CCN(c2nnc(-n3cccc3)s2)CC1 | -3.4% (inactive)
49 | CNC(=O)C1CCC(=O)N1Cc1ccc(C)cc1 (stereo not drawn) | -0.7% (inactive)
50 | O=S(=O)(c1cccc(Cl)c1)N1CCCC1 | -5.7% (inactive)

Row | SMILES | cytotoxicity
51 | C[C@]12CC[C@@H]3c4ccc(O[C@@H]5O[C@H](C(=O)O)[C@@H](O)[C@H](O)[C@H]5O)cc4CC[C@H]3[C@@H]1C[C@@H](O)[C@@H]2O | -13.5% (inactive)
52 | Cn1c(=O)c2c(SCC(=O)N3CCC(Cc4ccccc4)CC3)nc(C3CC3)nc2n(C)c1=O | 4% (inactive)
53 | CCCCn1c(SCC(=O)OCC)nc2c1c(=O)[nH]c(=O)n2C | 2.4% (inactive)
54 | CCCOc1ccc2nc(NC(=O)OC)[nH]c2c1 | 61.1% (active)
55 | O=C(Nc1ncc(Cc2ccccc2)s1)c1cccs1 | 4.6% (inactive)
56 | FC(F)(F)c1cc(-c2ccco2)nc(NCc2ccccc2)n1 | 8.4% (inactive)
57 | COc1ccc(C(=O)c2ccc(OC)c(N)c2)cc1N | 66.7% (active)
58 | Cc1cc(N2CCN(C(=O)c3ccco3)CC2)n2nc(C)c(-c3ccc(Cl)cc3)c2n1 | 12.8% (inactive)
59 | Nc1ccc2c(c1)-c1ccccc1S(=O)(=O)N2 | 16.8% (inactive)
60 | Cc1cc2cc(CNC(=O)c3ccc4c(c3)OCO4)ccc2[nH]1 | 15.6% (inactive)
61 | CC1CCN(S(=O)(=O)c2ccc(NC(=O)c3cccs3)cc2)CC1 | 15.7% (inactive)
62 | Nc1nnc(SCc2cccnc2)s1 | -0.3% (inactive)
63 | Cc1cccc(OCC(O)Cn2c(NCCCOC(C)C)nc3c2c(=O)[nH]c(=O)n3C)c1 (stereo not drawn) | -8% (inactive)
64 | COc1c(C)cc(Br)cc1C(=O)Nc1ccc(N2CCN(S(C)(=O)=O)CC2)cc1 | 1.2% (inactive)
65 | CN(CC(=O)Nc1ccccc1Cl)C(=O)COC(=O)CNC(=O)c1ccc(Br)o1 | -18.6% (inactive)
66 | COc1cccc(N2CC(O)Cn3c2nc2c3c(=O)n(CCCc3ccccc3)c(=O)n2C)c1 (stereo not drawn) | 7.7% (inactive)
67 | O=C(O)C1CCN(c2nc(-c3ccccc3)nc3c2oc2ccccc23)CC1 | 27.2% (inactive)
68 | CC1=C(C(=O)N2CCOCC2)C(c2ccsc2)C2=C(CCCC2=O)N1 (stereo not drawn) | 4.5% (inactive)
69 | CC(=Nc1ccccc1)Nc1ccccc1 | -3.8% (inactive)
70 | Cc1ccc(-c2csc3nc(C)n(-n4c(C)ccc4C)c(=O)c23)o1 | 10.3% (inactive)
71 | CCOC(=O)c1oc2c(C)c(O)ccc2c(=O)c1-c1nncn1-c1ccccc1 | -6.3% (inactive)
72 | COc1ccc2c(c1)CCc1c(C(=O)Nc3ccn(Cc4ccc(C)cc4)n3)noc1-2 | -1.5% (inactive)
73 | O=C(CN1CCOCC1)NCc1ccccc1 | -11.4% (inactive)
74 | CCC1CCCCN1c1nc(-c2ccncc2)nc2ccccc12 (stereo not drawn) | -15.6% (inactive)
75 | CCCSC1=N/C(=C\C=C\c2ccco2)C(=O)S1 | 51.9% (active)

Row | SMILES | cytotoxicity
76 | O=C1c2ccncc2C(=O)N1C1CCCCC1 | 2.8% (inactive)
77 | COCCN(C(=O)CCC(=O)Nc1cccnc1)C(C(=O)NC1CCCCC1)c1ccccc1 (stereo not drawn) | -2.1% (inactive)
78 | CCC(=O)Nc1ccc(OC)cc1OC | -5.2% (inactive)
79 | O=C(COc1nncc2ccccc12)NCCC1=CCCCC1 | -7.1% (inactive)
80 | Cc1oc2cc(O)cc(C)c2c(=O)c1-c1cnn(-c2ccccc2)c1 | 61.3% (active)
81 | COc1ccc2nc(NCCO)[nH]c2c1 | -14.2% (inactive)
82 | COCC(C)NC(=O)CCS(=O)(=O)c1nc(-c2ccc(OC)cc2)cc(C(F)(F)F)n1 (stereo not drawn) | 52.3% (active)
83 | COc1ccc(-c2oc3ncn4nc(COc5ccccc5)nc4c3c2-c2ccc(OC)cc2)cc1 | 57.9% (active)
84 | CCCc1cc(C(=O)Cc2ccc(F)cc2)c(O)cc1O | 80.9% (active)
85 | COC(=O)c1ccc2c(=O)n(CCCCCC(=O)NCc3ccccn3)c(=O)[nH]c2c1 | 2.9% (inactive)
86 | COC(=O)c1ccc(C)c(NS(=O)(=O)c2ccc(OC)cc2)c1 | 65.2% (active)
87 | COc1cccc(C(=O)Nc2ccc(C)cc2)c1 | 4.1% (inactive)
88 | COc1cccc(C2=CC(c3ccccc3)n3nnnc3N2)c1 (stereo not drawn) | 43.2% (inactive)
89 | CC(C)C(=O)NC(c1ccco1)c1ccc2cccnc2c1O (stereo not drawn) | -36.3% (inactive)
90 | O=C(Oc1ccc2c(c1)OCO2)c1ccncc1 | 12.7% (inactive)
91 | Oc1ccc(Br)cc1-c1cc(-c2ccccc2F)[nH]n1 | 18% (inactive)
92 | CN1CCc2nc(SCC(=O)Nc3ccc(F)cc3)c(C#N)cc2C1 | -5% (inactive)
93 | COc1ccc(Nc2nc(-c3sc(N)nc3C)cs2)cc1 | 58% (active)
94 | CCOC(=O)c1nnn(-c2nonc2N)c1CSc1ccccn1 | -3.2% (inactive)
95 | COc1ccc(S(=O)(=O)Cc2ccc(C(=O)N3CCN(C(=O)c4ccco4)CC3)o2)cc1 | 1.6% (inactive)
96 | Cc1occc1C(=O)Nc1cc(C(F)(F)F)ccc1Cl | -12.7% (inactive)
97 | Cc1ccccc1-c1nn2c(-c3ccccc3)nnc2s1 | 11.2% (inactive)
98 | C=CCSC1=N/C(=C\c2cc(OC)c3c(c2)OCO3)C(=O)S1 | 16.5% (inactive)
